The nature of assay [1]: optical density shifts of acrAB sulA E. coli – strain DRC41, OD650, 48 h, E. coli filamentation inducer project, primary screen (AID 1152).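 Also: E. coli MC1000 strain DRC41 lacking acrAB efflux pump and sulA.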 Particulars: higher = more signal, called active from +8 up or from −8 down.
The nature of assay [2]: probe aLefty1 binding on compound microarray – biochemical, small-molecule microarray, 635/667 nm fluorescence, primary screen (AID 1153).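 Also: score merges spot fluorescence with signal-to-noise ratio from the scanned slide images.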 Conditions: higher = more signal.
A short description of assay [3]: plasmodial surface anion channel blockers, osmotic lysis – cell-based, P. falciparum Indochina, OD700, 1 h, primary screen (AID 1154). Particulars: P. falciparum Indochina infected RBC osmotic lysis, higher = more signal, called active from +8 up or from −8 down.
Assay [4] can be described thus: plasmodial surface anion channel blockers, osmotic lysis – cell-based, P. falciparum Indochina, OD700, 2 h, primary screen (AID 1155).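 Also: lysis reports solute entry through the parasite surface anion channel PSAC.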 Conditions: P. falciparum Indochina infected erythrocytes, higher = more signal, called active from +8 up or from −8 down.
Assay [5] can be described thus: changes in parasitized red cell lysis, either direction – P. falciparum Indochina, OD700, 3 h, PSAC antagonist project, primary screen (AID 1156). Particulars: P. falciparum-infected erythrocytes, osmotic lysis, higher = more signal, called active from +8 up or from −8 down.
The nature of assay [6]: plasmodial surface anion channel blockers, osmotic lysis – cell-based, P. falciparum Indochina, OD700, 18 h, primary screen (AID 1157). Particulars: P. falciparum Indochina infected erythrocytes, osmotic lysis OD700, 18 h; higher = more signal, called active from +8 up or from −8 down.
The nature of assay [7]: S6 kinase pathway phospho-S6 level changes – cell-based, A549, cytoblot, luminescence, serum-stimulated, primary screen (AID 1158).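 Also: serum-stimulated A549 lung adenocarcinoma cells; signal is phosphorylated S6 detected by cytoblot immunostaining with HRP secondary.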 Particulars: 5 h, higher = more signal.
Assay [8] concerns the target NADPH oxidase 2 (Homo sapiens) (UniProt P04839). The assay is described as follows: compounds shifting NOX2 Amplex Red fluorescence – cell-based, HEK293-NOX2, PMA-stimulated, NOX inhibitor project, primary screen (AID 1159). Also: test concentration not given here. Particulars: 45 min, higher = more signal, called active from +8 up or from −8 down.
For assay [9], the target named is NADPH oxidase 4 (Homo sapiens) (UniProt Q9NPH5). The assay is described as follows: compounds shifting NOX4 Amplex Red fluorescence – cell-based, HEK293-NOX4, tetracycline-induced, NOX inhibitor project, primary screen (AID 1160). Particulars: HEK293-NOX4, Amplex Red H2O2 fluorescence, 45 min; higher = more signal, called active from +8 up or from −8 down.
Sequence of NADPH oxidase 4 (Homo sapiens) (Q9NPH5 whole entry, looked up): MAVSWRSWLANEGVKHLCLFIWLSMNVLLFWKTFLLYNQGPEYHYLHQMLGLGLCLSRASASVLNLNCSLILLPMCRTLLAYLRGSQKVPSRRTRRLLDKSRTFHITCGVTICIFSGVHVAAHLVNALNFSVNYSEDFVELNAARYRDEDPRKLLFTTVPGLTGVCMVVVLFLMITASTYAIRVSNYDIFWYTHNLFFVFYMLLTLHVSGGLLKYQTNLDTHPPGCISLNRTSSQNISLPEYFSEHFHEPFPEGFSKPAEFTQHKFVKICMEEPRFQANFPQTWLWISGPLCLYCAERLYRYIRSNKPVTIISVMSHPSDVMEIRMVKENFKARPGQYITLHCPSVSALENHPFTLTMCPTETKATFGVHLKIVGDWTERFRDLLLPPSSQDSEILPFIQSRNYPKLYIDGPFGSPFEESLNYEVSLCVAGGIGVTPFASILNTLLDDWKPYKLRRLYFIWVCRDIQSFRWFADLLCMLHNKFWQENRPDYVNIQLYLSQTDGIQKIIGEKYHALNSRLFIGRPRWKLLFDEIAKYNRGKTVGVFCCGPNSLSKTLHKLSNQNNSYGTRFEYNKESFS
Assay [10] addresses NADPH oxidase 5 (Homo sapiens) (UniProt Q96PH1). The assay is described as follows: compounds shifting NOX5 Amplex Red fluorescence – cell-based, HEK293-NOX5, NOX inhibitor project, primary screen (AID 1161). Conditions: HEK293-NOX5, ionomycin, 45 min, higher = more signal.
A short description of assay [11]: compound effects on lung adenocarcinoma cell viability – A549, calcein-AM fluorescence, 48 h, basal, profiling panel (AID 1162). Also: test concentration not given here. Conditions: higher = more signal.
Assay [12] in a line: compound effects on differentiated 3T3-L1 adipocyte viability – cell-based, 3T3-L1 adipocytes, calcein-AM fluorescence, 48 h, basal, profiling panel (AID 1163). Also: test concentration not given here. Particulars: 3T3-L1 adipocytes viability, higher = more signal.
Assay [13] can be described thus: compound effects on hepatocellular carcinoma cell viability – HepG2, calcein-AM fluorescence, 48 h, basal, profiling panel (AID 1164). Also: test concentration not given here. Conditions: higher = more signal.
The nature of assay [14]: compound effects on multiple myeloma cell viability – MM1S, calcein-AM fluorescence, 48 h, basal, profiling panel (AID 1165).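 Also: viability of MM1S multiple myeloma cells under basal unstimulated conditions; test concentration not given here.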 Particulars: higher = more signal.
A short description of assay [15]: calcein-AM signal in unstimulated myeloma cells – cell-based, calcein-AM fluorescence, 48 h, PK04 Diversity Set, profiling panel (AID 1166).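 Also: cells grown under basal conditions without added stimulus; test concentration not given here.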 Particulars: RPMI8226 myeloma viability, higher = more signal.
Assay [16] can be described thus: JC-1 mitochondrial signal, unstimulated HepG2 cells – cell-based, JC-1 fluorescence, 24 h, 100 nL compound, profiling panel (AID 1167). Also: test concentration not given here. Particulars: HepG2 mitochondrial potential, higher = more signal.
Assay [17] can be described thus: JC-1 mitochondrial signal, unstimulated adipocytes – cell-based, JC-1 fluorescence, 3T3-L1 adipocytes, 24 h, 100 nL compound, profiling panel (AID 1168). Also: test concentration not given here. Particulars: JC-1 mitochondrial fluorescence, higher = more signal, called active from +8 up or from −8 down.
The nature of assay [18]: JC-1 mitochondrial signal, unstimulated myeloma cells – cell-based, JC-1 fluorescence, RPMI8226, 24 h, 100 nL compound, profiling panel (AID 1169). Also: test concentration not given here. Conditions: JC-1 mitochondrial potential fluorescence, higher = more signal.
Assay [19] in a line: JC-1 mitochondrial signal, unstimulated MM1S myeloma – cell-based, JC-1 fluorescence, 24 h, 100 nL compound, profiling panel (AID 1170). Also: test concentration not given here. Conditions: MM1S mitochondrial potential, higher = more signal.
Assay [20] can be described thus: resazurin metabolic signal in A549 cells – cell-based, resazurin fluorescence, 24 h, PK04 Diversity Set, profiling panel (AID 1171). Also: test concentration not given here. Conditions: A549 viability, higher = more signal, called active from +8 up or from −8 down.

The source made the active and inactive calls.

The values that follow come from PubChem BioAssay.

Sequence of NADPH oxidase 5 (Homo sapiens) (Q96PH1 whole entry, looked up): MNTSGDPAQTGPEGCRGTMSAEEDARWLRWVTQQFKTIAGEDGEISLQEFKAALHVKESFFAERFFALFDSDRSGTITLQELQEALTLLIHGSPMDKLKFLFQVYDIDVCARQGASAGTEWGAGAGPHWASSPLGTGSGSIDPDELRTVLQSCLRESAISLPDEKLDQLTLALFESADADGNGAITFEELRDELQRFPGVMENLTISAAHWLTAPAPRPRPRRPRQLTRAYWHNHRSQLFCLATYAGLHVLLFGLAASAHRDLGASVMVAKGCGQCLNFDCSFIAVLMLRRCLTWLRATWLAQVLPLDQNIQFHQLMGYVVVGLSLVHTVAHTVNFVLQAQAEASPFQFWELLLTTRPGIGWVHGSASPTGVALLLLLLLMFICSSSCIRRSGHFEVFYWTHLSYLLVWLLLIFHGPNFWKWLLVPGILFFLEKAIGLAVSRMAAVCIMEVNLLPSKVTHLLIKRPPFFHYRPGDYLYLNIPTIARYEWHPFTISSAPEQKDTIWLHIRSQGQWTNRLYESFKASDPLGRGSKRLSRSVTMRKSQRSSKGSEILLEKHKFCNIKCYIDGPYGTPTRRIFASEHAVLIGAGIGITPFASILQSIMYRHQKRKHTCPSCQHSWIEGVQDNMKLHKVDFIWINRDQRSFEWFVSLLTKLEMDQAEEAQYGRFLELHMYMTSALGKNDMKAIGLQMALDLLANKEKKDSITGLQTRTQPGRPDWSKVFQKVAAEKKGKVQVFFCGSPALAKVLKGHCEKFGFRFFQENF
Sequence of NADPH oxidase 2 (Homo sapiens) (P04839 whole entry, looked up): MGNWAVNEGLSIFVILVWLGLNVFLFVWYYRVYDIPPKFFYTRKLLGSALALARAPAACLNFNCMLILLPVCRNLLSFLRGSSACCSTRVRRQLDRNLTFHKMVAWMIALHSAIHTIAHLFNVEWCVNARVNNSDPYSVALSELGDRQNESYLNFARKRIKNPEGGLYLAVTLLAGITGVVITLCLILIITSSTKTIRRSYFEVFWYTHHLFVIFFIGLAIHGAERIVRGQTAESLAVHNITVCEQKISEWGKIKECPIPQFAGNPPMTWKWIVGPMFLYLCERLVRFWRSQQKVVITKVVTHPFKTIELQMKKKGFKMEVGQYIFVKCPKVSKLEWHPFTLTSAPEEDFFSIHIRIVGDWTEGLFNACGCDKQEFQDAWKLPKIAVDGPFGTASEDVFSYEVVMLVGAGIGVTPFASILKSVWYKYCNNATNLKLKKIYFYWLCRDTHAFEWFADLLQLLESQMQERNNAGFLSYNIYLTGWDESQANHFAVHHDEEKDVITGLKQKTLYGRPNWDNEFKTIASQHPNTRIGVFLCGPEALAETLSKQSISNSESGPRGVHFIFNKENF

In the case of `CCOC(=O)C[C@H]1[C@H](OC(=O)c2ccc(C(=O)c3ccccc3)cc2)[C@@H](NC(=O)CC(C)C)c2cc(OCCCO)ccc2N1C(=O)Cc1ccc(OC)cc1`, the z-score in assay [1] was 0.23 (inactive); in assay [3], 4.38 (inactive); in assay [4] it was 0.351 (inactive); in assay [5], -0.0495 (inactive); in [6], 0.0625 (inactive); in [7], -0.174. The z-score in [8] is -0.354 (inactive); in assay [9], 0.528 (inactive); in [10] it was 0.522; in assay [11], -0.206; in assay [12], -0.194; in [13], -0.0232. Besides, the z-score is 0.467 in [14]; -0.679 in assay [15]; 1.88 in assay [16]; -0.689 (inactive) in assay [17]; 0.573 in assay [18]; 0.288 in [19]. Further, the z-score in [20] was 0.189 (inactive). Further, in [2], the composite z-score amounted to 0.243.
Turning to `O=C1OCC=C[C@H]2OC34C=CCN(c5ccc6ccccc6c5)C(=O)[C@H]3N(CCCCCO)C(=O)[C@@H]4[C@@H]12` (stereo not given in full), the z-score in [1] is -0.186 (inactive); in assay [3], 2.04 (inactive); in assay [4], 0.132 (inactive); in [5] it was 1 (inactive); in [6] it was 0.162 (inactive); in assay [7], -0.798. In addition, the z-score is 1.57 (inactive) in [8]; 0.056 (inactive) in assay [9]; 2.93 in assay [10]; -0.381 in assay [11]; -0.0217 in assay [12]; -1.08 in assay [13]. Besides, the z-score in [14] was 0.589; in assay [15] it was 0.0725; in [16] it was -0.913; in [17], -0.436 (inactive); in [18] it was -0.0765; in [19], 0.313. Moreover, in assay [20], the z-score was -1.01 (inactive). For the same compound, the composite z-score in assay [2] amounted to 0.407.
On to `CC(C)C(=C=CC[C@@H](O)c1cccc(OCCO)c1)C[C@@H](O)c1ccccn1`, for which the z-score in assay [1] is 0.599 (inactive); in assay [3], 8.55 (active); in assay [4], 0.809 (inactive); in assay [5] it was 0.489 (inactive); in assay [6], 0.527 (inactive); in [7] it was 0.0722. The z-score is -1.37 (inactive) in assay [8]; -0.666 (inactive) in assay [9]; -1.45 in [10]; -0.171 in assay [11]; -0.142 in [12]; -0.295 in assay [13]. For the same compound, the z-score is -0.0369 in assay [14]; 0.128 in assay [15]; -0.0286 in assay [16]; -0.425 (inactive) in [17]; -0.387 in assay [18]; -0.753 in assay [19]. In addition, the z-score in assay [20] was 1.22 (inactive). The same compound came in with a composite z-score in assay [2] of 0.0502.
`CO[C@H]1O[C@H](CO)[C@@H](OC(=O)CCc2ccccc2)[C@H](OC(=O)c2cc3ccccc3[nH]2)[C@H]1OC(=O)c1cc2ccccc2[nH]1`: the z-score in [1] is 2.71 (inactive); in assay [3], 2.39 (inactive); in assay [4], 0.923 (inactive); in [5], -2.27 (inactive); in [6] it was 1.1 (inactive); in [7], 2.17. The z-score in assay [8] was -0.601 (inactive); in [9] it was 0.0901 (inactive); in assay [10], 0.855; in assay [11] it was 0.98; in assay [12] it was 0.679; in assay [13], 0.138. For the same compound, the z-score in assay [14] is -2.82; in assay [15] it was -2.54; in assay [16] it was -2.04; in assay [17], 1.36 (inactive); in [18], -0.502; in [19], -1.1. The z-score in assay [20] is -2.84 (inactive). Besides, the composite z-score in assay [2] was -0.162.
In the case of `CCOC(=O)C[C@H]1[C@H](OC(=O)c2ccccc2-c2ccccc2)[C@@H](NC(=O)c2ccccc2)c2cc(OCCCO)ccc2N1C(=O)c1ccccc1`, the z-score was -1.13 (inactive) in assay [1]; 1.61 (inactive) in [3]; 0.0478 (inactive) in [4]; 1.11 (inactive) in assay [5]; 0.256 (inactive) in [6]; -0.133 in assay [7]. Besides, the z-score was 0.418 (inactive) in assay [8]; 0.884 (inactive) in [9]; 0.838 in assay [10]; -0.164 in assay [11]; -0.603 in [12]; -0.56 in [13]. In addition, the z-score in assay [14] is -0.162; in assay [15], -0.559; in assay [16], -0.127; in assay [17], -0.0812 (inactive); in assay [18], -0.485; in assay [19] it was 0.318. In addition, in [20], the z-score is -0.336 (inactive). In addition, the composite z-score in assay [2] was -0.0547.
